# Assay results: PubChem BioAssay (EPA / NIEHS)
# “And” between values parts separate entries of the source, which are not always exact repeats. Identical values can stand only once. Records with an inconclusive call do not appear. Some compounds were tested as several samples or in several runs, with calls that do not always agree. The source made the active and inactive calls. The calls were made as follows: active = hit-call score of the fitted dose curve at least 0.9, where 1 is the maximum; inconclusive = response in the unintended direction; inactive = score below 0.9.
# Assays:
# [1] = target: sheep Cyclooxygenase-1 (Cox1), PTGS1 (gene 443551) (UniProt P05979); test: NVS_ENZ_oCOX1: NovaScreen (NVS) Enzymatic Assay for sheep Cyclooxygenase-1 (Cox1) (AID 2283239);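 also: actives reduce cyclooxygenase activity so potencies are for inhibitors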
# Method in brief: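 Colorimetric enzyme readout using sheep seminal-vesicle cyclooxygenase-1, measured 0.66 h post-dosing. Single-concentration duplicates at 25 uM first, then concentration series for actives, with DMSO as baseline and plate controls.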
# [2] = tested on: rat Monoamine Oxidase, MAO-A, Central (MAOAC), gene 29253; test: NVS_ENZ_rMAOAC: NovaScreen (NVS) Enzymatic Assay for rat Monoamine Oxidase, MAO-A, Central (MAOAC) (AID 2283243);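 also: potency refers to inhibition seen as signal drop below DMSO baseline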
# Method in brief: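 Rat brain tissue extract used as enzyme source in a cell-free radiometric assay, read by scintillation counting 1.5 hours after dosing. Loss of signal relative to DMSO baseline scored; primary screen at 25 uM in duplicate, actives followed up in concentration series.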
# [3] = target: rat Monoamine Oxidase, MAO-B, Central (MAOBC), Maob (gene 25750) (UniProt P19643); test: NVS_ENZ_rMAOBC: NovaScreen (NVS) Enzymatic Assay for rat Monoamine Oxidase, MAO-B, Central (MAOBC) (AID 2283238)
# Method: NVS_ENZ_rMAOBC is a biochemical, single-readout assay that uses extracted gene-proteins from Rat brain in a tissue-based cell-free assay. Measurements were taken 1.17 hours after chemical dosing in a 96-well plate.NVS_ENZ_rMAOBC is one of one assay component(s) measured or calculated from the NVS_ENZ_rMAOBC assay. It is designed to make measurements of enzyme activity, a form of enzyme reporter, as detected with scintillation counting signals by Lysate-based radiodetection technology.Data from the assay component NVS_ENZ_rMAOBC was analyzed into 1 assay endpoint. This assay endpoint, NVS_ENZ_rMAOBC, was analyzed in the positive analysis fitting direction relative to DMSO as the negative control and baseline of activity. Using a type of enzyme reporter, loss-of-signal activity can be used to understand changes in the enzymatic activity as they relate to the gene Maob. Furthermore, this assay endpoint can be referred to as a primary readout, because this assay has produced multiple assay endpoints where this one serves a enzymatic activity function. To generalize the intended target to other relatable targets, this assay endpoint is annotated to the oxidoreductase intended target family, where the subfamily is monoamine oxidase.
# Binding assays used specific radioligands (tritiated, iodinated) with non-radioactive competitive displacement ligands in agonist or antagonist protocols (as indicated) and various reference compounds and inhibitors to titrate specific binding to receptors and transporters. Most enzyme assays (CYPs, kinases, phosphatases, proteases, HDACs) used recombinant protein and specific substrates (fluorescence mostly, some colorimetric and radioactive) and inhibitors, followed by a biochemical separation of substrate and product. All assays for the biochemical HTS were initially run in duplicate at a single concentration (10 uM for CYP450 assays and 25 uM for all others). Assay-chemical combinations meeting a pre-defined threshold (e.g., 30% inhibition and other criteria defined below) were then run in singleton concentration-response format with maximum concentration of 20 uM for CYPs and 50 uM for all others. Each assay was run with positive and negative controls, and concurrent controls on every plate. The follow-up (secondary) screen tested active chemical-pairs in concentration series, as well as a few additional assays not tested in the primary screen, some selected negative inactives, and several cases re-run in the concentration series for confirmatory purposes.
# [4] = target: rat Monoamine Oxidase, MAO-B, Peripheral (MAOBP), Maob (gene 25750) (UniProt P19643); test: NVS_ENZ_rMAOBP: NovaScreen (NVS) Enzymatic Assay for rat Monoamine Oxidase, MAO-B, Peripheral (MAOBP) (AID 2283242)
# [5] = tested on: guinea pig Leukotriene B4 Receptor (LTB4), gene 100379538; test: NVS_GPCR_gLTB4: NovaScreen (NVS) G Protein-Coupled Receptor Assay for guinea pig Leukotriene B4 Receptor (LTB4) (AID 2283247)
# Method in brief: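 Radioligand displacement on guinea pig spleen membranes, filter-based scintillation counting 2 h after dosing. Primary duplicate single point at 25 uM; hits over threshold (e.g. 30% inhibition) run in concentration-response up to 50 uM, DMSO baseline.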
# [6] = tested on: bovine Histamine 1 Receptor (H1), gene 281231; test: NVS_GPCR_bH1: NovaScreen (NVS) G Protein-Coupled Receptor Assay for bovine Histamine 1 Receptor (H1) (AID 2283246)
# Method in brief: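 Radioligand displacement on bovine cerebellar membranes, 1 h after dosing, filter-based scintillation read-out; loss of signal vs DMSO. Duplicate single-concentration screen at 25 uM, then concentration-response up to 50 uM for hits.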
# [7] = tested on: bovine Angiotensin II Receptor Type 2 (AT2), gene 407157; test: NVS_GPCR_bAT2: NovaScreen (NVS) G Protein-Coupled Receptor Assay for bovine Angiotensin II Receptor Type 2 (AT2) (AID 2283240)
# Method in brief: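 Radioligand displacement on bovine cerebellar membranes, 1 hour incubation, filter-based scintillation counting; loss of signal vs DMSO. Duplicate single-point screen at 25 uM, then concentration-response to 50 uM maximum.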
# [8] = target: Adenosine receptor A1 (Bos taurus) (UniProt P28190); test: NVS_GPCR_bAdoR_NonSelective: NovaScreen (NVS) G Protein-Coupled Receptor Assay for bovine Adenosine Receptor (AdoR), Non-selective Binding (AID 2283244)
# Method in brief: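 Bovine striatal membranes, radioligand displacement binding, 1 h after dosing, filter-based scintillation counting. Screened in duplicate at 25 uM, then concentration-response up to 50 uM; loss of specific binding relative to DMSO.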
# [9] = target: bovine Dopamine Receptor (DR), Non-selective Binding, DRD1 (gene 281125) (UniProt Q95136); test: NVS_GPCR_bDR_NonSelective: NovaScreen (NVS) G Protein-Coupled Receptor Assay for bovine Dopamine Receptor (DR), Non-selective Binding (AID 2283241)
# Method in brief: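 Bovine striatal membranes; radioligand displacement read by filtration and scintillation counting 1 h after dosing, loss of signal vs DMSO. Screened in duplicate at 25 uM, then concentration-response for hits.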
# [10] = NVS_GPCR_bNPY_NonSelective: NovaScreen (NVS) G Protein-Coupled Receptor Assay for bovine Neuropeptide Y (NPY) Receptor, Non-selective Binding (AID 2283245)
# Method in brief: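 Bovine hippocampal membranes incubated 1 hour with radioligand and test chemical. Bound ligand measured by filter-based scintillation counting. Single-concentration screen at 25 uM in duplicate, then concentration-response up to 50 uM.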
# sheep Cyclooxygenase-1 (Cox1), PTGS1 (gene 443551), sequence (P05979 whole entry, looked up): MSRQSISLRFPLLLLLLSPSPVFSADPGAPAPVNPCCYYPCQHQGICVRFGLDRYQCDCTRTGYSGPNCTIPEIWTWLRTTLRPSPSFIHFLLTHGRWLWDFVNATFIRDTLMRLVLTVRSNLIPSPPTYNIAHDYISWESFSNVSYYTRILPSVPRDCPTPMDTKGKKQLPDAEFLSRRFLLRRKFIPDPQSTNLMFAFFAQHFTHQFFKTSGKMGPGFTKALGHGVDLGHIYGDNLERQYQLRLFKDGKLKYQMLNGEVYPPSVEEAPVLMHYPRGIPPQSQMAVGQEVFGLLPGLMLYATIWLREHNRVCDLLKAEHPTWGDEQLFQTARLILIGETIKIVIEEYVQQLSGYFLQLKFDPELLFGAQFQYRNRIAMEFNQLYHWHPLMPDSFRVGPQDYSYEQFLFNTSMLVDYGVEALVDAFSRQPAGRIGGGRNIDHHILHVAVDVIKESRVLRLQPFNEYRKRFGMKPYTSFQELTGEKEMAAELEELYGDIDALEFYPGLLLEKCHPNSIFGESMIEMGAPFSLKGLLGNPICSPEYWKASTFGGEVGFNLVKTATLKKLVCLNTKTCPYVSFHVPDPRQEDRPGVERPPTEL
# Adenosine receptor A1 (Bos taurus), sequence (P28190 whole entry, looked up): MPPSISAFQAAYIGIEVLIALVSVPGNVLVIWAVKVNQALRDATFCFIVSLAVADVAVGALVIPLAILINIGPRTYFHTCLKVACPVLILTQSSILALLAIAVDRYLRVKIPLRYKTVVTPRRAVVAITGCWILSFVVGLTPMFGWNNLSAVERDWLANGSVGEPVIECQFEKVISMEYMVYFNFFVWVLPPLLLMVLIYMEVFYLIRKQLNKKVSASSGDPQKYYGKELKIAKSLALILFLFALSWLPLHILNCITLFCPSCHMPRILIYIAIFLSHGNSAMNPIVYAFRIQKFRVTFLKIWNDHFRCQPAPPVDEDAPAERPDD
# bovine Dopamine Receptor (DR), Non-selective Binding, DRD1 (gene 281125), sequence (Q95136 whole entry, looked up): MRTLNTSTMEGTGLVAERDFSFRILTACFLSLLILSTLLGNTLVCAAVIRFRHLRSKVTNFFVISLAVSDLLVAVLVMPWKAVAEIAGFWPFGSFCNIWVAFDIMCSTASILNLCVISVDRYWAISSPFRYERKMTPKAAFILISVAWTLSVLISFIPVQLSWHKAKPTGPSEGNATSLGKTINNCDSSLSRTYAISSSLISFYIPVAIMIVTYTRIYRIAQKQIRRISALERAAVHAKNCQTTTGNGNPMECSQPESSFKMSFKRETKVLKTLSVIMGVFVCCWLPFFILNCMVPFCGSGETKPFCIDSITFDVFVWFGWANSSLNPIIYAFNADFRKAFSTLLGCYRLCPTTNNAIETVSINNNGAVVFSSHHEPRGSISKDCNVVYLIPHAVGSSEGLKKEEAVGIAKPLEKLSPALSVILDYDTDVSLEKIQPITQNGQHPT
# rat Monoamine Oxidase, MAO-B, Central (MAOBC), Maob (gene 25750), sequence (P19643 whole entry, looked up): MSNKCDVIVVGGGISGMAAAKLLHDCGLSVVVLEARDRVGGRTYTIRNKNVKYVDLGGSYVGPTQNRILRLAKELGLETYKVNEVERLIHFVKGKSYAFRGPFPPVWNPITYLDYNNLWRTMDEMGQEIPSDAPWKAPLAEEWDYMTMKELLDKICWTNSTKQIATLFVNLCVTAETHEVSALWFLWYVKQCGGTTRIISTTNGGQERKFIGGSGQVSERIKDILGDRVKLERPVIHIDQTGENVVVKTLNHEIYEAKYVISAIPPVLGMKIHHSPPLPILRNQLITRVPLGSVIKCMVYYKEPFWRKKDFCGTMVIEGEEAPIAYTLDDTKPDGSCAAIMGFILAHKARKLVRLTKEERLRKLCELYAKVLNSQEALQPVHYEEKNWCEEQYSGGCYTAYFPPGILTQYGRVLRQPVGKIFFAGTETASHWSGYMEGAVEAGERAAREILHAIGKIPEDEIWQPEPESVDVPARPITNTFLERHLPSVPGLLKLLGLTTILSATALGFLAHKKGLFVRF
# rat Monoamine Oxidase, MAO-B, Peripheral (MAOBP), Maob (gene 25750), sequence (P19643 whole entry, looked up): as above
smiles,measurement,setting,value
Oc1ccccc1-c1ccccc1,AC50,[1],8.97 µM (active)
same,AC50,[2],25 µM (active)
COc1ccc(C(c2ccc(OC)cc2)C(Cl)(Cl)Cl)cc1,AC50,[3],25 µM (active)
COC(=O)C=C(C)OP(=O)(OC)OC,outcome,[4],inactive
CC(C)(C)c1ccc(CSc2cnn(C(C)(C)C)c(=O)c2Cl)cc1,outcome,[3],inactive
same,outcome,[1],inactive
CCCCNC(=O)n1c(NC(=O)OC)nc2ccccc21,outcome,[5],inactive
C=CCC1=C(C)[C@@H](OC(=O)[C@@H]2[C@@H](C=C(C)C)C2(C)C)CC1=O,outcome,[1],inactive
C#CCOS(=O)OC1CCCCC1Oc1ccc(C(C)(C)C)cc1 (stereo not given),AC50,[3],13.3 µM (active)
C=CC1(C)OC(=O)N(c2cc(Cl)cc(Cl)c2)C1=O (stereo not given),outcome,[3],inactive
same,outcome,[1],inactive
CC(C)Oc1cc(-n2nc(C(C)(C)C)oc2=O)c(Cl)cc1Cl,outcome,[6],inactive
Cc1ccc(-c2c(Cl)nc(C#N)n2S(=O)(=O)N(C)C)cc1,outcome,[7],inactive
same,AC50,[2],4.79 µM (active)
same,AC50,[5],1.93 µM (active)
CON(C)C(=O)Nc1ccc(Cl)c(Cl)c1,AC50,[3],16.1 µM (active) [middle of 4 runs]
same,outcome,[1],inactive
same,AC50,[2],20.5 µM (active) [middle of 4 runs]
CCOC(=O)CC(SP(=S)(OC)OC)C(=O)OCC (stereo not given),outcome,[3],inactive
same,AC50,[8],9.48 µM (active)
O=C(Nc1ccccc1)Nc1ccnc(Cl)c1,outcome,[3],inactive
same,AC50,[2],25 µM (active)
CCCCNC(=O)OCC#CI,outcome,[3],inactive
same,outcome,[9],inactive
same,AC50,[4],42.4 µM (active)
same,AC50,[8],11.9 µM (active)
same,outcome,[8],inactive
same,AC50,[10],4.96 µM (active)
same,outcome,[10],inactive
N#CC(CCc1ccc(Cl)cc1)(Cn1cncn1)c1ccccc1 (stereo not given),outcome,[5],inactive
CO/C=C(/C(=O)OC)c1ccccc1Oc1cc(Oc2ccccc2C#N)ncn1,outcome,[1],inactive
same,AC50,[8],19.1 µM (active) and 7.23 µM (active)
COc1nc(C)nc(NC(=O)NS(=O)(=O)c2ccccc2Cl)n1,AC50,[2],37.7 µM (active)
same,outcome,[2],inactive
CC1=C(C(=O)Nc2ccccc2)SCCO1,AC50,[2],17.5 µM (active)
CN(C)C(=S)SSC(=S)N(C)C,outcome,[1],inactive
same,outcome,[4],inactive
CCCCOC(=O)c1ccccc1C(=O)OCCCC,outcome,[1],inactive
same,outcome,[9],inactive
COc1nc(NC(C)C)nc(NC(C)C)n1,AC50,[3],1.29 µM (active)
same,AC50,[8],25 µM (active)
CCNc1nc(Cl)nc(NC(C)C)n1,AC50,[2],25 µM (active) and 8.22 µM (active)
same,outcome,[2],inactive
same,AC50,[8],8.64 µM (active)
same,outcome,[6],inactive
COC(=O)c1ccccc1C(=O)OC,outcome,[2],inactive
Fc1ccc(Oc2ccnc3cc(Cl)cc(Cl)c23)cc1,outcome,[2],inactive
CNC(=S)S,outcome,[4],inactive
same,outcome,[6],inactive
CC1COC(Cn2cncn2)(c2ccc(Oc3ccc(Cl)cc3)cc2Cl)O1 (stereo not given),AC50,[2],1.8 µM (active)
